21 compounds from PubChem BioAssay (NCI) can be followed below.

About 79,000 compounds went through this panel and 15% of them were active in at least one assay; those are over-represented in the sample as a whole. Values without a mark were called inactive. The source made the active and inactive calls. No stated cut-off is given here; in the data, active means growth inhibition above about 70%; inactive means the rest.

Assay [1] in a line: NCI Yeast Anticancer Drug Screen. Data for the rad50 strain (AID 155).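 Further: 0% = growth of vehicle-only cultures of the same strain.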 Particulars: S. cerevisiae rad50 strain growth inhibition; at 50.0 µM; hits give high values. An outline of the steps:
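Cells are treated with compound, grown, and their growth is then scored against vehicle-only cultures of the same repair-deficient yeast strain.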

A short description of assay [2]: NCI Yeast Anticancer Drug Screen. Data for the mec2-1 strain (AID 157). As to conditions: S. cerevisiae mec2-1 strain, at 50.0 µM, hits give high values. An outline of the steps: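 Vehicle-treated cultures served as reference for growth inhibition of compound-exposed mec2-1 yeast.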
Assay [3] can be described thus: NCI Yeast Anticancer Drug Screen. Data for the sgs1 mgt1 strain (AID 161).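 Further: 0% = growth of cultures given vehicle only.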 Particulars: S. cerevisiae sgs1 mgt1 strain, at 50.0 µM, hits give high values. An outline of the steps:
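Mutant yeast exposed to compound; growth scored against vehicle-only wells.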

Assay [4] can be described thus: NCI Yeast Anticancer Drug Screen. Data for the cln2 rad14 strain (AID 165).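 Further: 0% = growth equal to vehicle treated cultures.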 As to conditions: S. cerevisiae cln2 rad14 strain, at 50.0 µM, hits give high values. An outline of the steps:
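Each compound was tested on cln2 rad14 yeast. Inhibition of growth was calculated against vehicle-exposed controls.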

Assay [5] in a line: NCI Yeast Anticancer Drug Screen. Data for the bub3 strain (AID 167). Particulars: S. cerevisiae bub3 mutant strain, at 50.0 µM, hits give high values. The gist of the method: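 Part of a panel of yeast mutants defective in DNA damage repair or cell cycle regulation. Each strain is grown with compound, and inhibition is calculated relative to solvent-treated cultures.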
Assay [6] in a line: NCI Yeast Anticancer Drug Screen. Data for the mlh1 rad18 strain (AID 175). As to conditions: S. cerevisiae mlh1 rad18 strain growth inhibition; at 50.0 µM; hits give high values. An outline of the steps:
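Vehicle-treated cultures served as the reference for growth inhibition in a yeast strain carrying DNA damage repair alterations exposed to each compound.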

With `c1ccc2c[n+](Cc3ccc4ccccc4n3)ccc2c1`, the growth inhibition in assay [1] was 13%; in assay [2], -4.3%; in assay [3], 4.05%; in assay [4], -60%; in assay [5], -9.9%; in assay [6], 9.9%.

For the compound `CCC1(O)CC2C3C(C(=O)OC)=C4Nc5ccccc5C45CCN(C31)C25` (stereo unspecified), the growth inhibition was 6.2% in assay [1]; -6.3% in assay [2]; 3.35% in assay [3]; 11.8% in assay [4]; 1.9% in assay [5]; -2.1% in assay [6].

With `O=C1CCC(=O)N1CC1CC2CCC1C2` (stereo unspecified), the growth inhibition in assay [1] was 40%; in assay [2], 4.15%; in assay [3], 22.2%; in assay [4], 23.8%; in assay [5], 4.4%; in assay [6], 36%.

In the case of `CCCCNC(=O)c1ccccc1C`, the growth inhibition in assay [1] is 4.8%; in assay [2], 4.7%; in assay [3], -6.7%; in assay [4] it was -34.9%; in assay [5], 2.25%; in assay [6], 1.35%.

Take `Cc1cc(N=Nc2ccc(C(=O)Nc3ccc4cc(S(=O)(=O)O)ccc4c3)cc2)c(N)c(N=Nc2ccc(N=Nc3ccc(O)c(C(=O)O)c3)cc2)c1N`: the growth inhibition is 8.2% in assay [1]; 29.6% in assay [2]; 53.8% in assay [3]; -21.9% in assay [4]; -11.3% in assay [5]; 44.6% in assay [6].

As for `Cc1cccc(Cl)c1NC(=O)N(C)c1ccccc1`, the growth inhibition in assay [1] was 8.95%; in assay [2] it was -11.9%; in assay [3] it was 14.2%; in assay [4] it was 23.4%; in assay [5], 23.9%; in assay [6], 11.7%.

For `Cc1cc2ncn(C3OC(CO)C(O)C3O)c2cc1C` (stereo unspecified), the growth inhibition in assay [1] was -2.7%; in assay [2] it was 8.35%; in assay [3], -8.25%; in assay [4], 21.5%; in assay [5], -8.2%; in assay [6], 2.65%.

With `O=C(NCc1ccccc1)C1CCN(Cc2c[nH]c3ccccc23)CC1`, the growth inhibition in assay [1] is -0.3%; in assay [2], -4.4%; in assay [3], 3.15%; in assay [4] it was 16.5%; in assay [5] it was 1.7%; in assay [6], 28.7%.

For the compound `Cc1ccc(N2CCN(c3ccc(C)cc3)C2=C2N(c3ccc(C)cc3)CCN2c2ccc(C)cc2)cc1`, the growth inhibition in assay [1] was 78.5% (active); in assay [2], 20.4%; in assay [3], 56.5%; in assay [4], 34.1%; in assay [5] it was 37.1%; in assay [6] it was 19.6%.

On to `Brc1ccccc1-c1nc2ccccc2[nH]1`, for which the growth inhibition in assay [1] was 4.1%; in assay [2], -4.4%; in assay [3] it was 4%; in assay [4], -63%; in assay [5], -6.1%; in assay [6], -2.55%.

As to `CCc1nc(-c2ccccc2)nc2c1nc(-c1cccc(C)c1)n2Nc1ccccc1`, the growth inhibition was 1.45% in assay [1]; 3.1% in assay [2]; -6.15% in assay [3]; -3% in assay [4]; -1.6% in assay [5]; 24.1% in assay [6].

`CSc1nc(N(C)C)c2[nH]c(C)nc2n1`: the growth inhibition in assay [1] was 7.2%; in assay [2], 9.5%; in assay [3], -6.55%; in assay [4], 36.6%; in assay [5], 10.6%; in assay [6], 31.6%.

For `O=C1CCc2c(Cl)sc(Cl)c21`, the growth inhibition in assay [1] was 20.1%; in assay [2], 5.5%; in assay [3], 13.8%; in assay [4], -32.2%; in assay [5] it was 4.1%; in assay [6], 9.95%.

As for `O=C(O)c1nc(Cl)c(Cl)[nH]c1=O`, the growth inhibition in assay [1] is -15.3%; in assay [2] it was -29.6%; in assay [3], 8.6%; in assay [4] it was -65.6%; in assay [5] it was 2.5%; in assay [6] it was 3.6%.

As for `CCCCCCCCCCCC(=O)CC(=O)c1c(O)cccc1O`, the growth inhibition is 1.35% in assay [1]; -11.6% in assay [2]; 6.45% in assay [3]; 0.1% in assay [4]; 20.7% in assay [5]; -12.2% in assay [6].

With `O=C(/C=C/c1ccc([N+](=O)[O-])cc1)NN=C(c1ccccc1)c1ccccc1`, the growth inhibition in assay [1] is -20.4%; in assay [2], -16.4%; in assay [3] it was -12.3%; in assay [4], -7.1%; in assay [5], -9.5%; in assay [6] it was -0.15%.

As to `OCC1NCC(O)C(O)C1O` (stereo unspecified), the growth inhibition in assay [1] is -6.6%; in assay [2], -11.6%; in assay [3] it was -14.4%; in assay [4] it was 2.3%; in assay [5] it was -8.3%; in assay [6], 7.25%.

Consider `Nc1[nH][nH]c(=O)c1N=Nc1ccccc1`, for which the growth inhibition in assay [1] was -7.75%; in assay [2] it was -8.95%; in assay [3] it was -1.15%; in assay [4] it was -6.6%; in assay [5], 8.4%; in assay [6] it was 5.15%.

With `[O-][N+]1=C(c2ccccc2)C(c2ccccc2)C(c2ccccc2)O1` (stereo unspecified), the growth inhibition was -13.4% in assay [1]; 1.05% in assay [2]; -2.4% in assay [3]; -6% in assay [4]; -19.1% in assay [5]; 11.2% in assay [6].

As for `CCCC(CCC)(C(=O)O)C(=O)O`, the growth inhibition in assay [1] was -10.3%; in assay [2], -25.1%; in assay [3], -12.5%; in assay [4], 27.5%; in assay [5], -17.9%; in assay [6], 11.5%.

As for `COC(=O)C1CCC(C)(C(=O)OC)C1(C)C` (stereo unspecified), the growth inhibition in assay [1] is 0%; in assay [2], -15.2%; in assay [3], -11.9%; in assay [4], -1.3%; in assay [5] it was -12.4%; in assay [6], -3.75%.
